Results reported in the supplement of paper PMC7366291.
Counter-ions that a name gives are not always drawn. ± gives the standard deviation or the standard deviation of the averaged measurements.

What was measured:
Conditions in all cases: 25 µM; exposure: 24-48 hpf
[1] = tested on: Danio rerio Tg(wt1b:EGFP) embryo, pronephros; test: glomerular separation, fold change vs DMSO control; higher = glomeruli further apart (abnormal)
How it was run: (§1)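 Distances and angles describing the pronephros were computed by a Fiji macro from 16 reference points set manually on maximum projections of dorsal images. These images came from dechorionated Tg(wt1b:EGFP) zebrafish embryos held in agarose-filled 96-well plates after exposure to 25 μM compound in 0.5% DMSO, in HEPES-buffered E3 with 0.003% PTU, from 24 to 48 hpf at 28.5°C. Any value more than 2 SD from the feature mean was excluded. Features are stated as fold change relative to the mean of same-day DMSO-treated embryos.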

[2] = tested on: Danio rerio Tg(wt1b:EGFP) embryo, pronephros; test: glomerular width (mean of left and right), fold change vs DMSO control; higher = wider glomerulus
How it was run: as §1

[3] = tested on: Danio rerio Tg(wt1b:EGFP) embryo, pronephros; test: fraction of imaged embryos annotated as normal kidney; higher = less nephrotoxic; extreme values may be limits of the assay
How it was run: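 From 24 to 48 hpf at 28.5°C, dechorionated Tg(wt1b:EGFP) zebrafish embryos in 12-well plates were kept in 5 mM HEPES-buffered E3 with 0.003% PTU, 0.5% DMSO and 25 μM compound. Pronephroi were imaged by widefield fluorescence at 470 nm and judged by eye from maximum projections. Reported is the proportion of embryos per treatment in the normal-kidney category.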

[4] = tested on: Danio rerio Tg(wt1b:EGFP) embryo, pronephros; test: pronephric angle neck segment to proximal convoluted tubule (mean of left and right), fold change vs DMSO control; higher = larger pronephric angle
How it was run: as §1

| SMILES | glomerular separation [1] | glomerular width [2] | fraction of imaged embryos annotated as normal kidney [3] | pronephric angle neck segment [4] |
| --- | --- | --- | --- | --- |
| CCNCC(O)c1cccc(O)c1 (stereo not drawn) [Etilefrine hydrochloride] | 0.79 ± 0.23 | 0.9277 ± 0.0022 | 0.833 | 0.951 ± 0.051 |
| C[C@]12CC[C@@H]3c4ccc(OC(=O)N(CCCl)CCCl)cc4CC[C@H]3[C@@H]1CC[C@@H]2O [Estramustine] | 2.15 ± 0.79 | 0.792 ± 0.018 | 0.333 | 1.1 ± 0.03 |
| S=C(NC1CCCCC1)N1CCC(c2cnc[nH]2)CC1 [Thioperamide maleate] | 1.28 ± 0.6 | 0.974 ± 0.011 | 0.917 | 1.06 ± 0.013 |
| CN1CCN(C(=O)OC2c3nccnc3C(=O)N2c2ccc(Cl)cn2)CC1 (stereo not drawn) [Zopiclone] | 1.06 ± 0.41 | 0.93 ± 0.014 | 1 | 0.98709 ± 0.00059 |
| CC(C)C[C@H]1C(=O)N2CCC[C@H]2[C@]2(O)O[C@](NC(=O)[C@@H]3C=C4c5cccc6[nH]c(Br)c(c56)C[C@H]4N(C)C3)(C(C)C)C(=O)N12 [Bromocryptine mesylate] | 1.01 ± 0.34 | 1.12 ± 0.012 | 0.833 | 0.985 ± 0.022 |
| C=C(C)[C@@H]1[C@H]2OC(=O)[C@@H]1[C@]1(O)C[C@H]3O[C@]34C(=O)O[C@H]2[C@]14C [Picrotoxinin] | 1.19 ± 0.57 | 0.973 ± 0.011 | 0.917 | 1.01 ± 0.03 |
| CC(=O)NC1CCSC1=O (racemic) [N-Acetyl-DL-homocysteine Thiolactone] | 0.761 ± 0.24 | 1.07 ± 0.041 | 0.917 | 1 ± 0.066 |
| CN1[C@@H]2CC[C@H]1C[C@@H](OC1c3ccccc3CCc3ccccc31)C2 [Deptropine citrate] | 0.934 ± 0.35 | 0.947 ± 0.035 | 1 | 0.939 ± 0.061 |
| C#C[C@]1(O)CC[C@H]2[C@@H]3CCC4=CC(=O)CC[C@]4(C)[C@H]3CC[C@@]21C [Ethisterone] | 0.918 ± 0.23 | 1.06 ± 0.071 | 0.909 | 1.065 ± 0.002 |
| CCCC(C)(COC(N)=O)COC(=O)NC(C)C (stereo not drawn) [Carisoprodol] | 0.877 ± 0.24 | 1.14 ± 0.026 | 1 | 0.938 ± 0.022 |
| CC(=O)O[C@H]1CC[C@@]2(C)C(=CC[C@@H]3[C@@H]2CC[C@]2(C)C(=O)CC[C@@H]32)C1 [Dehydroisoandosterone 3-acetate] | 1.13 ± 0.35 | 0.896 ± 0.056 | 0.917 | 1.02 ± 0.043 |
| C[C@@]12N[C@@H](Cc3ccccc31)c1ccccc12 [(-)-MK 801 hydrogen maleate] | 1.02 ± 0.29 | 1.034 ± 0.0098 | 1 | 1.02 ± 0.069 |
| CCC(C)C1O[C@]2(C=C[C@@H]1C)C[C@@H]1CC(C/C=C(\C)[C@@H](OC3C[C@H](OC)[C@@H](OC4C[C@H](OC)[C@@H](O)[C@H](C)O4)[C@H](C)O3)[C@@H](C)/C=C/C=C3\COC4[C@H](O)C(C)=CC(C(=O)O1)[C@]34O)O2 (stereo partly drawn) [Avermectin B1a] | 2.03 ± 1.1 | 0.898 ± 0.044 | 0.583 | 1.14 ± 0.069 |
| c1ccc2nc(N3CCNCC3)ccc2c1 [Quipazine dimaleate salt] | 1.09 ± 0.53 | 1.01 ± 0.04 | 0.75 | 1.022 ± 0.0046 |
| CCC1(c2cccc(O)c2)CCCCN(C)C1 (stereo not drawn) [Meptazinol hydrochloride] | 1.01 ± 0.35 | 0.967 ± 0.024 | 0.917 | 0.984 ± 0.06 |
| CC[C@@H](C(N)=O)N1CCCC1=O [Levetiracetam] | 0.937 ± 0.41 | 1.04 ± 0.041 | 0.917 | 1.011 ± 0.0044 |
| CC(NC(C)(C)C)C(=O)c1cccc(Cl)c1 (stereo not drawn) [Bupropion hydrochloride] | 0.797 ± 0.2 | 1.026 ± 0.0015 | 1 | 1.03 ± 0.011 |
| CN1[C@@H]2CC[C@H]1C[C@@H](OC(=O)[C@H](CO)c1ccccc1)C2 [Hyoscyamine (L)] | 0.956 ± 0.51 | 1.06 ± 0.03 | 0.75 | 0.999 ± 0.012 |
| C=CC[C@]1(O)CC[C@H]2[C@@H]3CCC4=CC(=O)CCC4=C3C=C[C@@]21C [Altrenogest] | 1.44 ± 0.77 | 1.07 ± 0.0053 | 0.333 | 0.981 ± 0.072 |
| C[C@]12CC[C@H]3[C@@H](CCC4=CC(=O)CC[C@@H]43)[C@@H]1CC[C@@H]2O [Nandrolone] | 1.02 ± 0.42 | 0.8978 ± 0.0049 | 0.833 | 0.95 ± 0.015 |
| Clc1ccc(C(OCCN2CCCCC2)c2ccccc2)cc1 (stereo not drawn) [Cloperastine hydrochloride] | 0.819 ± 0.35 | 1.04 ± 0.069 | 0.917 | 0.994 ± 0.0094 |
| CC(C)c1cccc(C(C)C)c1O [Propofol] | 0.693 ± 0.2 | 1.02 ± 0.021 | 0.75 | 1.02 ± 0.14 |
| CC(CCc1ccccc1)NC(C)C(O)c1ccc(O)cc1 (stereo not drawn) [Nylidrin] | 0.871 ± 0.34 | 1.02 ± 0.035 | 0.917 | 1 ± 0.02 |
| CC(=O)OCC(=O)[C@H]1CC[C@H]2[C@@H]3CC[C@H]4C[C@H](O)CC[C@]4(C)[C@H]3C(=O)C[C@]12C [Alfadolone acetate] | 1.22 ± 0.64 | 0.942 ± 0.057 | 0.75 | 1 ± 0.018 |
| c1ccc2c(c1)Nc1ccccc1S2 [Phenothiazine] | 1.35 ± 0.6 | 0.851 ± 0.062 | 0.75 | 1.101 ± 0.002 |
| Oc1ccc2c3c1O[C@H]1[C@@H](O)CC[C@@]4(O)[C@@H](C2)N(CC2CCC2)CC[C@]314 [Nalbuphine hydrochloride] | 0.874 ± 0.27 | 1 ± 0.033 | 0.75 | 1.04 ± 0.0056 |
| C[C@]12CC[C@H](O)C[C@@H]1CC[C@@H]1[C@@H]2CC[C@]2(C)C(=O)CC[C@@H]12 [Epiandrosterone] | 1.72 ± 0.71 | 0.905 ± 0.061 | 0.417 | 1.04 ± 0.022 |
